Compound activity as filed in PubChem BioAssay.
GDH-TPI counter-1 – GDH-TPI coupling enzyme inhibitors, primary screen, artefact control for M. tuberculosis FBA inhibitor project, biochemical, absorbance, full deck; GDH-TPI coupled enzyme counterscreen, NADH absorbance; 1.2% of 360,000 active; inhibition, % at 4.8 µM; in the data active = inhibition above about 30%;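 note: 0% = DMSO wells and 100% = wells lacking the enzyme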
FBA Mtb inh – Mtb FBA enzyme inhibitors, primary screen, biochemical, fluorescence, strain H37Rv | inhibition, % at 1 µM | 2.3% of 360,000 active | AID 588726, 2011 | purified M. tuberculosis FBA, fluorescence read-out | Fructose-bisphosphate aldolase (Mycobacterium tuberculosis (strain ATCC 25618 / H37Rv)), …;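 note: 0% = vehicle and 100% = reference inhibitor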
Target sequence (P9WQA3 whole entry, looked up): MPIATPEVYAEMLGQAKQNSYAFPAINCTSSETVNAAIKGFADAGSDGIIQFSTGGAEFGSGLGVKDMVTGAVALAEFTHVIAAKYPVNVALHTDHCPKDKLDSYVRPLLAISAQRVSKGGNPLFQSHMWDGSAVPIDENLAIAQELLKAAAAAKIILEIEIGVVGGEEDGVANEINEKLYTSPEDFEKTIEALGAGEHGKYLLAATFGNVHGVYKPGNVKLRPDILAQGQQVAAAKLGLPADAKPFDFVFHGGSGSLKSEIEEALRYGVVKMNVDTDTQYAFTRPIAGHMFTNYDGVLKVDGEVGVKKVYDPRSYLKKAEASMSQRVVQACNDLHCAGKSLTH
Mtb hypoxia rep – PubChem AID 1159583; 0.1% of 300,000 active; M. tuberculosis hypoxia-regulated fluorescent reporter, fluorescence; fluorescence inhibition, % (concentration not given with the values); in the data active = fluorescence inhibition mostly above about 23%, no sharp cut-off; inactive = mostly below about 17%
BioA inh – M. tuberculosis BioA enzyme inhibitors, primary screen, biochemical, plate reader, single point, HTS. 7,8-diaminopelargonic acid synthase BioA (Mycobacterium tuberculosis). purified M. tuberculosis BioA enzyme. inhibition, % at 9.99 µM. 0.096% of 360,000 active. AID 602481, 2012; in the data active = inhibition above about 40%
FadD28 FP inh – inhibitors of FadD28 bisubstrate probe binding, primary screen, biochemical, fluorescence polarization, single point; Mycobacterium tuberculosis FadD28 fatty-acid-AMP ligase; inhibition, % at 12.5 µM; 0.22% of 360,000 active; AID 588549, 2011; in the data active = inhibition above about 8.5%, passing the limit was not always enough
Mtb FBA confirm – M. tuberculosis aldolase blockers, biochemical, fluorescence, strain H37Rv, confirmation | shares compounds with FBA Mtb inh | inhibition, % at 1 µM | purified M. tuberculosis FBA, fluorescence read-out | 78% of 5,600 active;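 note: 0% = vehicle wells and 100% = reference inhibitor wells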
GDH-TPI counter-2 – GDH-TPI coupling enzyme inhibitors, artefact control for M. tuberculosis FBA inhibitor project, biochemical, fluorescence, high throughput. shares compounds with FBA Mtb inh. GDH-TPI coupled enzyme counterscreen. inhibition, % at 1 µM. 81% of 5,600 active; in the data active = inhibition above about 10%
GDH-TPI DR – GDH-TPI coupling enzyme inhibitors, dose response, artefact control for M. tuberculosis FBA inhibitor project, biochemical, fluorescence, IC50; AID 652145, 2013; 79% of 170 active; GDH-TPI coupled enzyme assay, artifact counterscreen; shares compounds with FBA Mtb inh; IC50, µM; call rule not given here
Active calls of the source: *; / = not tested or not shown; + = active, no number. Shown are actives, neighbours in structure and some others; about 2.9% of the full set was active somewhere. Cut-off read from the data, not from the text of the source, unless noted: active = inhibition above about 27%; inactive = the rest.

SMILES	GDH-TPI counter-1	FBA Mtb inh	Mtb hypoxia rep	BioA inh	FadD28 FP inh	Mtb FBA confirm	GDH-TPI counter-2	others
Cc1noc(C)c1S(=O)(=O)N(C)C[C@@H]1Oc2ccc(NS(=O)(=O)c3cn(C)cn3)cc2C(=O)N([C@@H](C)CO)C[C@@H]1C	/	/	/	1	/	/	/
OC[C@@H]1[C@@H](c2ccc(F)cc2)C(c2ccccc2)=NN1c1ccccc1	7	29*	/	16	1	48*	45*
COc1ccc(NC(=O)CSc2nc(O)cc(=O)n2-c2ccccc2)cc1	2	0	2	0	-1	/	/
CC(=O)NN1C(=O)c2ccccc2NC1c1ccco1 (stereo not drawn)	-2	32*	/	1	-1	39*	23*
Cc1ccc2nc3c(cc(C(N)=S)c(=N)n3CCCOC(C)C)c(=O)n2c1	4	48*	4	0	-4	84*	66*
CCOC(=O)c1sc(C)c2c1NC1(CCCCC1)NC2=O	3	32*	1	0	-1	110*	104*
Cc1noc(C)c1S(=O)(=O)Nc1ccc2c(c1)CC(=O)N([C@H](C)CO)C[C@H](C)[C@H](CN(C)Cc1ccccc1)O2	/	/	/	1	/	/	/
CCC(=O)N(C)C[C@H]1Oc2cc(C#CC3CC3)ccc2S(=O)(=O)N([C@H](C)CO)C[C@@H]1C	/	/	/	1	/	/	/
CN(C)S(=O)(=O)c1ccc2c(c1)C(=NNC(N)=O)c1cc(S(=O)(=O)N(C)C)ccc1-2	18	-3	-5	/	-4	/	/
CC(=O)c1cc2c(s1)-c1cc(F)ccc1OC2	20	87*	-6	/	-2	63*	51*
O=C(O)c1ccc(C(=O)Nc2cccc3ccccc23)c(C(=O)O)c1	9	54*	9	8	1	155*	111*
CCOC(=O)N1CCN(C(=O)COC(=O)c2ccccc2NCCO)CC1	9	107*	-9	/	-1	77*	78*
CN(C)C(=O)C[C@H]1CC[C@@H](NC(=O)NC2CCCCC2)[C@H](CO)O1	/	/	/	2	/	/	/
N#C[C@H]1[C@H](c2ccc(-c3cccnc3)cc2)[C@@H](CO)N1C(=O)C1CCC1	/	/	/	5	/	/	/
O=C(Nn1c(O)c(C=C2N=c3ccccc3=N2)sc1=S)c1cccc(Cl)c1	19	-8	7	-3	-1	/	/
CCCn1c2ccccc2c2nnc(SCC(=O)OCC)nc21	25	52*	/	-1	-3	38*	64*
CCOC(=O)c1nn(-c2ccc(C)c(C)c2)cc1O	16	3	-3	0	-1	/	/
CC1CCCC(C)N1NC(=S)Nc1ccc(OC(F)F)cc1 (stereo not drawn)	8	55*	1	/	-4	60*	53*
CCCC=C1CCCOC(C(=O)NCc2ccccc2)(C(F)(F)F)C1 (stereo not drawn)	/	/	14	/	/	/	/
Cc1ccc(C(=O)N/C(=C\c2ccco2)C(=O)NCCCN2CCOCC2)cc1C	11	1	4	0	0	/	/
Cn1cncc1C#Cc1ccc2cc(C3(O)CCCCC3)oc(=O)c2c1	7	4	3	6	2	/	/
CCOc1c2ccc(C(=O)NCc3ccc4c(c3)OCO4)cc2nn1CCOC	-6	49*	3	-1	-4	2	-5
CCCCn1nc2cc(C(=O)NC[C@@H]3CCCO3)ccc2c1OCC	5	63*	/	0	-2	124*	95*
O=C(CCN1CCCCC1)NCC[C@@H]1CC[C@@H](NC(=O)C2CCOCC2)[C@H](CO)O1	/	/	/	-2	/	/	/
c1cc(-c2cc3nc(NCC4CC4)ccn3n2)ccc1OCCN1CCOCC1	-2	37*	/	2	-1	69*	72*
SMILES	GDH-TPI counter-1	FBA Mtb inh	Mtb hypoxia rep	BioA inh	FadD28 FP inh	Mtb FBA confirm	GDH-TPI counter-2	others
COC(=O)c1c(S(N)(=O)=O)c2ccccc2n1C	-3	33*	-1	1	-1	+	+
COc1cc(-c2cc3nc(NC4CCCCC4)ccn3n2)cc(OC)c1OC	11	31*	/	0	-2	-8	-7
Cc1ccccc1C(=O)Nc1ccc2c(c1)C(=O)NC2=O	6	39*	7	1	-1	0	2
CCN1CCSc2ccc(C(=O)NCc3ccccc3Br)cc21	15	59*	4	-1	2	1	-2
CC(NC(=O)c1ccco1)C1CCCO1 (stereo not drawn)	6	1	3	-1	-2	/	/
COc1ccc2[nH]c3c(c(=O)c2c1)CCCC3	/	30*	/	1	-3	+	153*
N#Cc1c(-c2ccc(Br)cc2)cc(-c2cccnc2)nc1N	10	29*	4	/	-1	17	3	GDH-TPI DR=>10
CC(=O)C1C2c3ccccc3OC1(C)N=c1sc(=Cc3cnn(C)c3)c(=O)n12 (stereo not drawn)	/	/	1	/	/	/	/
C[C@H](CO)N1C[C@H](C)[C@H](CN(C)C(=O)c2cccnc2)Oc2ncc(-c3ccccc3)cc2C1=O	/	/	/	0	/	/	/
O=C(CCCCCn1c(=S)[nH]c2ccc(N3CCOCC3)cc2c1=O)NCc1ccc2c(c1)OCO2	-1	44*	5	-1	-4	+	+
Cn1nc(-c2ccc(Cl)cc2)c2cc(C(=O)NCCCN3CCOCC3)sc21	16	29*	/	2	-14	67*	56*
COc1ccc2cc(C(=O)C3CCCN(C(=O)c4cnccn4)C3)ccc2c1 (stereo not drawn)	13	88*	-11	2	0	55*	45*
COc1ccc(C=NNC(=O)c2ccc(-c3ccccc3)cc2)cc1O	/	/	6	/	/	/	/
CCCN(CC(=O)Nc1ccccc1C)C(=O)CCCOc1ccc(Br)cc1	-3	38*	9	0	-5	-2	-4
O=C(CN1C(=O)/C(=C\c2ccccc2Br)Oc2ccccc21)NCCCN1CCOCC1	18	41*	-3	0	-15	58*	53*
CCc1ccccc1N(C(=O)c1snc(C(N)=O)c1N)C(C(=O)NCC1CCCO1)c1ccc(OC)c(OC)c1 (stereo not drawn)	24	62*	0	-2	0	+	+
C=CCOC(=O)[C@H]1[C@@H]2C(=O)O[C@@H](c3ccccc3)[C@@H](c3ccccc3)N2[C@@H](c2ccc(OCCOC(=O)[C@@H]3C[C@@H]4C(=O)NCC(=O)N4[C@@H]3c3cccc(OCCO)c3)cc2)[C@]12C(=O)Nc1ccc(I)cc12	/	/	/	-3	/	/	/
